Only some compounds are listed: those with a hit (about 6.7% of all), similar ones and a draw of the others.
C diff growth – C. difficile growth inhibitors, primary screen, HTS; Clostridium difficile clinical isolate growth, OD600, 24 h; active compounds read low; growth activity, negative = inhibition, % at 16 µg/mL (by protocol); hit rate 0.25% among 86,000;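 active = mean growth activity at or below -80% and every replicate also at or below -80%; inconclusive = mean at or below -80% but some replicate above -80%; inactive = mean growth activity above -80%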;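 also: 0% = DMSO wells and -100% = levofloxacin 16 µg/mL wells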
Pf Dd2 growth – P. falciparum Dd2 growth inhibitors, primary screen, SYBR Green fluorescence, single dose replicates | 72 h; active compounds read low | activity change, % at 10 µM | hit rate 2.3% among 94,000 | AID 1159554, 2015; in the data active = activity change below about -80%; inconclusive = no clear call, values can overlap the other calls
T cruzi growth-1 – T. cruzi intracellular proliferation inhibitors, primary screen, cell-based, beta-gal Tulahuen parasites, NIH3T3 host, luminescence | T. cruzi beta-gal in NIH3T3, GalScreen luminescence, 90 h | inhibition, % at 8.34 µM | hit rate 5.9% among 77,000 | AID 624255, 2012;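 active = mean inhibition above about 93%, with at least 55% of replicates each passing it, limit read from the data, passing the limit was not always enough; inconclusive = only one of those two conditions holds; inactive = neither condition holds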
T cruzi growth-2 – T. cruzi intracellular proliferation inhibitors, confirmation, cell-based, NIH3T3 host, beta-gal parasite, luminescence, cherry-pick; hit rate 72% among 5,600; shares compounds with T cruzi growth-1; T. cruzi beta-gal in NIH3T3, GalScreen luminescence, 90 h; inhibition, % at 8.35 µM; AID 651739, 2012;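 active = mean replicate inhibition above about 95% and at least 55% of replicates individually reaching it, limit read from the data; inconclusive = only one of the two criteria is met; inactive = neither criterion is met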
T cruzi growth-3 – inhibitors of intracellular T. cruzi replication, confirmation, NIH3T3 host cells, beta-gal parasites, cherry-pick, set 2. shares compounds with T cruzi growth-1. T. cruzi beta-gal in NIH3T3, GalScreen luminescence, 90 h. inhibition, % at 2.09 µM. hit rate 21% among 5,600. AID 651740, 2012;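 active = mean inhibition above about 95%, with at least 55% of replicates also reaching it, limit read from the data; inconclusive = meets just one of the two conditions; inactive = meets neither condition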;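 also: plate controls were neutral control median for no effect and positive control median for full effect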
3T3 cytotox – cytotoxicity in mouse NIH/3T3 fibroblasts, confirmation, cytotoxicity control for T. cruzi proliferation inhibitor project, cell-based, cherry-pick, single point; cytotoxicity (signal decrease), % at 8.35 µM; hit rate 14% among 5,600; AID 651742, 2012; NIH/3T3 viability, CellTiter-Glo ATP luminescence, 90 h; shares compounds with T cruzi growth-1;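 active = mean signal decrease across replicates above about 35% based on untreated-well scatter, with enough replicates individually passing, limit read from the data; inconclusive = no rule stated though some were filed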;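 also: 0% = median of neutral control wells and 100% = median of positive control wells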
3T3 cytotox 2 – NIH/3T3 fibroblast cytotoxicity, confirmation, cytotoxicity control, cell-based, cherry-pick, single point, set 2. shares compounds with T cruzi growth-1. NIH/3T3 viability, CellTiter-Glo ATP luminescence, 90 h. inhibition, % at 24.9 µM. hit rate 56% among 5,600;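 active = mean loss of cell viability signal at or above a set limit, and enough replicates individually reaching it; inconclusive = meets only the mean limit or only the replicate share; inactive = meets neither condition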;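 also: 0% = median of neutral control wells and 100% = median of positive control wells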
* = called active by the depositor; ? = inconclusive; . = no result given.

SMILES | C diff growth | Pf Dd2 growth | T cruzi growth-1 | T cruzi growth-2 | T cruzi growth-3 | 3T3 cytotox | 3T3 cytotox 2
C[C@H]1CN([C@@H](C)CO)S(=O)(=O)c2ccc(C#CCN(C)C)cc2O[C@H]1CN(C)Cc1ccccn1 | -6 | -18 | 92* | ? | 52 | 6 | ?
C[C@@H]1CN([C@@H](C)CO)C(=O)c2cc(NS(=O)(=O)c3ccc(Cl)cc3)ccc2O[C@@H](C)CCCCO[C@H]1CN(C)CC1CCCCC1 | -55 | -45 | 108* | 88 | 29 | ? | 102*
COc1ccccc1C(=O)Nc1ccc2c(c1)OC[C@@H](C)NC[C@@H](C)[C@@H](OC)CN(C)C2=O | 0 | -1 | -24 | . | . | . | .
CCS(=O)(=O)N1CC2(CN(C(=O)Nc3cccc(F)c3)[C@H](CO)c3c2c2ccc(OC)cc2n3C)C1 | . | 22 | . | . | . | . | .
COc1ccc(NC(=O)Nc2ccc3c(c2)C(=O)N([C@H](C)CO)C[C@H](C)[C@H](CN(C)C(=O)Nc2ccc(C(F)(F)F)cc2)OCCCC[C@H](C)O3)cc1 | -6 | 26 | ? | 109* | 99* | 5 | 7
O=C(CN1CCOCC1)N1CCCCN2[C@@H](CO)[C@H](c3ccc(-c4ccccc4F)cc3)[C@@H]2C1 | -12 | 43 | ? | 79 | 73 | -9 | -27
CCNC(=O)C[C@H]1CC[C@H]2[C@H](COc3ccc(NC(=O)Nc4ccccc4OC)cc3C(=O)N2C)O1 | 2 | -17 | 24 | . | . | . | .
CS(=O)(=O)Nc1ccc2c(c1)[C@H]1C[C@H](CC(=O)O)O[C@@H](CO)[C@H]1O2 | -1 | -13 | . | . | . | . | .
CNC[C@@H]1Oc2cc(C#CCC(C)C)ccc2S(=O)(=O)N([C@@H](C)CO)C[C@H]1C | -1 | -62 | 35 | . | . | . | .
C[C@@H]1CCCCO[C@@H](CN(C)C(=O)C2CCCCC2)[C@H](C)CN([C@H](C)CO)C(=O)c2cc(NC(=O)Nc3ccc(C(F)(F)F)cc3)ccc2O1 | 12 | -50 | 100 | . | . | . | .
C[C@@H]1CN([C@@H](C)CO)C(=O)c2cc(NC(=O)CCCCCC(=O)Nc3ccccc3N)ccc2O[C@@H]1CN(C)Cc1ccncc1 | -4 | -18 | . | . | . | . | .
C[C@H](CO)N1C[C@H](C)[C@@H](CN(C)C(=O)C2CC2)Oc2ncc(C#CC3(O)CCCC3)cc2C1=O | . | 66 | 20 | . | . | . | .
C[C@H](CO)N1C[C@H](C)[C@@H](CN(C)C(=O)NC2CCCC2)Oc2ncc(-c3ccccc3)cc2C1=O | 5 | -6 | -12 | . | . | . | .
C[C@H](CO)N1C[C@H](C)[C@H](CN(C)Cc2cncnc2)Oc2cc(C#CC3CCCC3)ccc2S1(=O)=O | 6 | -29 | . | . | . | . | .
C[C@@H]1CN([C@H](C)CO)C(=O)Cc2cc(NC(=O)Nc3ccc(F)cc3)ccc2O[C@H]1CN(C)Cc1ccc(C(=O)Nc2ccccc2N)cc1 | 9 | -39 | . | . | . | . | .
C/C=C/c1ccc([C@@H]2[C@H](CO)N3CCCCN(C(=O)Nc4ccccc4F)C[C@@H]23)cc1 | 6 | -65 | 63 | . | . | . | .
CC(C)C(=O)Nc1ccc2c(c1)C(=O)N(C)[C@H]1CC[C@H](CC(=O)NCc3ccccc3)O[C@@H]1CO2 | 5 | -40 | 103* | 98* | 5 | -9 | -26
Cc1cccc(S(=O)(=O)N2CCCCN3[C@H](CO)[C@H](c4ccc(-c5ccccc5)cc4)[C@H]3C2)c1 | 52 | -72 | 62 | . | . | . | .
C[C@H](CO)N1C[C@H](C)[C@H](CN(C)Cc2ccc(Cl)c(Cl)c2)Oc2c(NC(=O)Nc3ccc(F)cc3)cccc2C1=O | . | -9 | 60 | . | . | . | .
O=S(=O)(c1ccccc1)N1CC[C@H]2[C@H](CO)Nc3ccc(C#Cc4cccc(F)c4)cc3[C@H]21 | 45 | -62 | . | . | . | . | .
C[C@@H]1CN([C@@H](C)CO)S(=O)(=O)c2ccc(-c3ccccc3F)cc2O[C@H]1CN(C)Cc1ccncc1 | -4 | -38 | 116* | 88 | 97* | 65* | 101*
CCC(=O)N1CCCCN2[C@H](CO)[C@H](c3ccc(/C=C/c4ccccc4)cc3)[C@H]2C1 | -6 | -18 | 117* | 102* | 66 | 27 | 105*
C[C@@H]1CN([C@@H](C)CO)C(=O)c2cccc(NC(=O)c3nc4ccccc4s3)c2O[C@H]1CN(C)Cc1ccc(-c2ccccc2)cc1 | 5 | -75 | 52 | . | . | . | .
C[C@@H]1CN([C@@H](C)CO)C(=O)Cc2cc(NC(=O)C3CC3)ccc2O[C@H]1CN(C)Cc1ccc(Cl)c(Cl)c1 | 33 | -61 | 124* | 98* | 33 | 40* | 106*
COCC(=O)N1C[C@@H](C)[C@@H](OC)CN(C)C(=O)c2cc(NC(=O)C3CCC3)ccc2OC[C@H]1C | 1 | -12 | -59 | . | . | . | .
SMILES | C diff growth | Pf Dd2 growth | T cruzi growth-1 | T cruzi growth-2 | T cruzi growth-3 | 3T3 cytotox | 3T3 cytotox 2
Cc1noc(C)c1NC(=O)Nc1ccc2c(c1)C(=O)N([C@H](C)CO)C[C@@H](C)[C@H](CN(C)Cc1ccc(C(F)(F)F)cc1)OCCCC[C@H](C)O2 | 11 | -57 | ? | 114* | 30 | -8 | 69*
COc1ccc2c3c(n(C)c2c1)[C@H](CO)NCC31CCN(C(C)=O)CC1 | 0 | -17 | . | . | . | . | .
COc1ccccc1S(=O)(=O)N(C)C[C@@H]1Oc2cc(/C=C/c3ccccc3)ccc2S(=O)(=O)N([C@H](C)CO)C[C@@H]1C | 12 | ? | 128* | 100* | 103* | -4 | 29*
C[C@H](CO)N1C[C@H](C)[C@@H](CN(C)C(=O)Nc2cccc3ccccc23)OCCCC[C@H](C)Oc2ccc(NS(=O)(=O)c3ccccc3)cc2C1=O | . | -54 | . | . | . | . | .
C/C=C/c1ccc([C@@H]2[C@H](CO)N(C(=O)CN(C)C)C23CN(C(=O)C2CC2)C3)cc1 | 5 | 4 | . | . | . | . | .
O=C(Nc1ccc(Cl)c(Cl)c1)N[C@H]1CC[C@H](CCn2cc(C3CCCC3)nn2)O[C@H]1CO | -1 | 1 | . | . | . | . | .
CCCC#Cc1ccc([C@H]2[C@H]3CN(S(=O)(=O)c4ccccc4C)CCCCN3[C@H]2CO)cc1 | 18 | -8 | 65 | . | . | . | .
CO[C@H]1CN(C)C(=O)c2ccc(NC(=O)c3ccc(F)cc3)cc2OC[C@H](C)N(C(=O)CN(C)C)C[C@H]1C | . | . | 23 | . | . | . | .
C[C@@H]1CN([C@@H](C)CO)C(=O)c2cc(NC(=O)C3CCCCC3)ccc2O[C@@H](C)CCCCO[C@@H]1CN(C)S(=O)(=O)c1ccccc1 | -2 | -51 | 38 | . | . | . | .
C[C@@H]1CCCCO[C@H](CN(C)S(=O)(=O)c2cccs2)[C@@H](C)CN([C@H](C)CO)C(=O)c2cc(NC(=O)NC3CCCCC3)ccc2O1 | 5 | -46 | 28 | . | . | . | .
